# PubChem BioAssay (NCI)
# Compounds without any hit were thinned out: in the full panel of roughly 83,000, 20% have a hit.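 The test compound was applied at a single concentration to cells in 96-well plates for 48 hours, and percent growth was recorded.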 A number with no mark means an inactive call. The source made the active and inactive calls. How the source made its calls: active means growth percent below 10; inactive means the rest.
# Key:
# Assay in all cases: NCI-60 one-dose screen, 48 h (100 = growth as untreated, 0 = no growth, -100 = all killed)
# Details in all cases: 10 µM unless noted
# NCI-H23 lung = tested on: NCI-H23 lung
# NCI-H226 lung = tested on: NCI-H226 lung
# NCI-H322M lung = tested on: NCI-H322M lung
# HOP-62 NSCLC = tested on: HOP-62 NSCLC
# NCI-H460 lung = tested on: NCI-H460 lung
# HOP-92 NSCLC = tested on: HOP-92 NSCLC
# NCI-H522 lung = tested on: NCI-H522 lung
# A549/ATCC NSCLC = tested on: A549/ATCC NSCLC
# 786-0 renal = tested on: 786-0 renal
# COLO 205 colon = tested on: COLO 205 colon
# DU-145 prostate = tested on: DU-145 prostate
# K-562 leukemia = tested on: K-562 leukemia
# MALME-3M melanoma = tested on: MALME-3M melanoma
# MDA-MB-231 breast = tested on: MDA-MB-231 breast
# RXF 393 renal = tested on: RXF 393 renal
# SF-268 CNS = tested on: SF-268 CNS
# SF-295 CNS = tested on: SF-295 CNS
# SF-539 CNS = tested on: SF-539 CNS
# UACC-257 melanoma = tested on: UACC-257 melanoma
# M14 melanoma = tested on: M14 melanoma
SMILES,growth (NCI-H23 lung),growth (NCI-H226 lung),growth (NCI-H322M lung),growth (HOP-62 NSCLC),growth (NCI-H460 lung),growth (HOP-92 NSCLC),growth (NCI-H522 lung),growth (A549/ATCC NSCLC),growth (786-0 renal),growth (COLO 205 colon),growth (DU-145 prostate),growth (K-562 leukemia),growth (MALME-3M melanoma),growth (MDA-MB-231 breast),growth (RXF 393 renal),growth (SF-268 CNS),growth (SF-295 CNS),growth (SF-539 CNS),growth (UACC-257 melanoma),growth (M14 melanoma)
CC(C)CCSc1nc(Nc2ccccc2)c(C#N)c(-c2ccccc2)n1,50.1%,90.3%,34.3%,19.7%,14.6%,21.8%,69.8%,14.8%,8.79% (active),46%,61.9%,48.6%,37.4%,8.82% (active),23.1%,60%,32%,18.4%,88.2%,71.4%
COc1ccc(/C=C/C(=O)c2cc3c(N)c(C(=O)Nc4ccc(OC)cc4)sc3nc2C)cc1,32.7%,49.4%,36.4%,49.2%,-6.51% (active),97.7%,-29.6% (active),13.5%,27.7%,-47.7% (active),17.5%,17.9%,49.1%,24.7%,-14.4% (active),39.5%,11.6%,-25.5% (active),55.3%,10.2%
COc1ccc2c(c1)c(-c1ccc(-c3cn(C)c4ccc(OC)cc34)[nH]1)cn2C,34.2%,58.8%,71%,83.3%,30.1%,-7.36% (active),-47.8% (active),28.8%,65%,-58.2% (active),66.2%,0.411% (active),30.2%,-3.99% (active),-28.5% (active),9.71% (active),44.5%,-57.3% (active),87%,43.6%
Nc1n[nH]c2ccc([C@@H]3Nc4cc5[nH]ncc5cc4[C@H]4C5CCC(C5)[C@@H]34)cc12 (stereo not given in full),27.3%,15%,43%,46.9%,7.16% (active),58.2%,13.9%,24.6%,28.3%,-11.9% (active),21.2%,10.6%,46.9%,12.7%,-2.95% (active),45.4%,11.8%,-11.3% (active),67.4%,-3.7% (active)
COc1ccc2c(O)c(/C=C3\N=Nc4ccccc43)oc2c1C[C@H]1CCNC[C@H]1F,46.8%,60.6%,73.4%,53.6%,29.8%,38.6%,46.7%,34.4%,57.8%,0.564% (active),51.1%,37.4%,42.3%,47.8%,59.9%,77.2%,66.9%,57.4%,52.2%,28.7%
COc1cccc(OC)c1Oc1c(-c2nc3ccccc3s2)c(C)nn1-c1ccccc1,74.4%,79.9%,65.6%,70.4%,78.8%,62.2%,68.3%,67.4%,91.4%,98.4%,79.4%,61%,81.7%,76.4%,67.9%,77.1%,69.4%,92%,92.4%,72.3%
Cc1cc2oc(=O)cc(CP(=O)(O)O)c2cc1O,100%,102%,91.2%,97.3%,103%,100%,93.9%,99.9%,105%,104%,103%,107%,85.8%,97.4%,103%,96.6%,100%,96.8%,94.5%,103%
CC(C)c1ccc(NC(=O)Nc2ccc(NC(=O)c3ccccc3N)cc2)cc1,59.5%,74.3%,55%,22.6%,22.7%,74.2%,26.8%,50%,8.19% (active),61.8%,79.2%,18.2%,72.9%,50.1%,-25.1% (active),51.8%,-27.3% (active),30.1%,58.6%,34%
